The results in this text go back to PubChem BioAssay (NCATS).

Each structure is given as a SMILES string. Several values for one entry are separate records, joined by “and”; a condition that tells them apart may be missing. Equal entries are not always repeated. Records with an inconclusive call do not appear. More than one record can exist for a structure, and the calls need not agree. Unmarked numbers belong to inactive results. Activity calls are given as the source filed them. Unless noted, calls come from the whole dose curve; as a rule, active = well fitted curve in the direction sought with a large enough effect; inconclusive = small, poorly fitted or top-dose-only effect, or another doubt; inactive = no such curve, though single readings can be large; an effect the other way counts as inactive or inconclusive.

The target in experiment [1] is Cellular tumor antigen p53 (Homo sapiens) (UniProt P04637). Description: Primary qHTS for small molecule compounds that upregulate eGFP-tagged delta133p53alpha (in N-terminal) cells. (AID 2060322).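 For activation: series mostly up to about 56 µM; 0% = DMSO vehicle and 100% = reference activator.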 Note: nearly all actives have a fitted effect of over 75% in size. Note: potency is the fitted concentration of half-maximal effect. To be noted: NCI-H358 eGFP-delta133p53alpha fluorescence, 24 h; activation: hits give high values. In outline:
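NCI-H358 cells pre-induced 24 h with 10 ng/ml doxycycline to express N-terminal eGFP-delta133p53alpha, then dosed 24 h at 37C without doxycycline; fixed, Hoechst-stained, GFP intensity by laser scanning cytometry, normalized to DMSO (0%) and 57.5 uM 5-azacytidine (100%).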
For orientation: In qHTS, concentration-response curves come from the screen itself.

The target is the same in experiment [2]. Briefly: Primary qHTS for small molecule compounds that upregulate eGFP-tagged delta133p53alpha (in C-terminal) cells. (AID 2060324). Note: potency is the fitted concentration of half-maximal effect. In outline: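 In this qHTS, GFP-tagged delta133p53alpha levels are measured in fixed NCI-H358 cells after 24 h compound exposure at 37 °C. The cells are pre-induced with 100 ng/ml doxycycline, and signal is normalized to DMSO-treated wells as 0%.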

In experiment [3] the target is Aldehyde dehydrogenase, mitochondrial (Homo sapiens) (UniProt P05091). Briefly: qHTS for Inhibitors of the Aldehyde Dehydrogenase Family (ALDH2) Validation screens (AID 2061302; active = well fitted inhibition curve with a large enough effect; title and protocol of this record describe different tests; note: potency is the fitted concentration of half-maximal effect).
A short description of experiment [4]: BET inhibitor-based combinations targeting novel dependencies in MECOM-rearranged (r) AML: SET-2 cell line (AID 2202231).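 Note: plate controls were DMSO treated cells for no effect and wells without cells for full effect; nearly all actives have a fitted effect of over 35% in size.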 The conditions noted are these: SET-2 AML cells viability, CellTiter-Glo luminescence, 48 h; viability: hits give low values, series mostly up to about 46 µM. In outline: (§1)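 Viability of cells (500 per well) is scored by luminescent CellTiter-Glo at 48 hr post-dosing. Eleven-point titrations are normalized to DMSO and empty controls and reduced to AUC values.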

Experiment [5] can be described thus: BET inhibitor-based combinations targeting novel dependencies in MECOM-rearranged (r) AML: OCI-AML3 cell line (AID 2202232).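 Note: series mostly up to about 46 µM; plate controls were DMSO vehicle wells for no effect and wells without cells for full effect; nearly all actives have a fitted effect of over 35% in size.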 To be noted: Potency: OCI-AML3 viability. In outline:
as §1

A short description of experiment [6]: BET inhibitor-based combinations targeting novel dependencies in MECOM-rearranged (r) AML: MV-4-11 cell line (AID 2202233). Note: potency is the fitted concentration of half-maximal effect; nearly all actives have a fitted effect of over 45% in size. In outline: (§2)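 Using pin-tool transfer, drugs were added in 11 doses to cells (500/well), incubated 48 hr, and assessed with CellTiter-Glo. Z-AUC is a mean-centring transformation applied separately to each screened line.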
Experiment [7] in a line: BET inhibitor-based combinations targeting novel dependencies in MECOM-rearranged (r) AML: UCSD-AML1 cell line (AID 2202235).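 Note: series mostly up to about 46 µM; plate controls were DMSO vehicle wells for no effect and blank wells for full effect; nearly all actives have a fitted effect of over 40% in size.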 In outline:
as §2

Cellular tumor antigen p53 (Homo sapiens), sequence (P04637 whole entry, looked up): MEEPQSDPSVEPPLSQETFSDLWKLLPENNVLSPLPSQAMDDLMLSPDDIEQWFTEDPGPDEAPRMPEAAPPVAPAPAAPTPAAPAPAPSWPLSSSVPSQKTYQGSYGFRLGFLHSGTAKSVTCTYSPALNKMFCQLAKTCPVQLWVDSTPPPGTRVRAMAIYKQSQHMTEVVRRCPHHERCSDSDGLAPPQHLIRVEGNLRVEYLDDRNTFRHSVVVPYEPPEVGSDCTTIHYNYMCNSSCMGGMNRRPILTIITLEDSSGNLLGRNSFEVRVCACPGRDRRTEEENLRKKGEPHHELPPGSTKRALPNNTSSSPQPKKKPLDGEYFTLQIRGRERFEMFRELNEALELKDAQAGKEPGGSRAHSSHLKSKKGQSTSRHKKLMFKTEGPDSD

As for `O=C(Cc1ccc(Cl)c(Cl)c1)N1CCCCC1CN1CCCC1` (configuration not stated), the activation in experiment [1] is -15.5%. Also, the Potency result in experiment [2] is “inactive”.
Take `CC[C@@H](CO)NC(=O)[C@@H]1C=C2c3cccc4c3c(cn4C)C[C@H]2N(C)C1`: the activation in experiment [1] is -3.95% and -69.3%. In addition, the Potency entry in experiment [2] was “inactive”.
Take `CC1=NN=C(c2ccc(N)cc2)c2cc3c(cc2C1)OCO3`: the Potency in experiment [1] is 9.68 µM (active); in experiment [2], 21.3 µM (active); in experiment [3], 8.91 µM (active). In addition, the activation in experiment [1] is 6.58%.
Turning to `COc1ccc2c(c1O)-c1cccc3c1[C@@H](C2)N(C)CC3`, the activation in experiment [1] was -2.98%. Further, the Potency result in experiment [2] and in experiment [3] was “inactive” throughout.
As for `CCC(=O)OC1CCC2C3CCC4=CC(=O)CC[C@@]4(C)C3CC[C@]12C` (some centres not stated), the activation in experiment [1] was 14.6%.
Same read-out and setting: as for `C[C@H](N)[C@H](O)c1ccc(O)c(O)c1`, the figure is -36.8%; as for `COc1ccc(Cc2nccc3cc(OC)c(OC)cc23)cc1OC`, -17.6% and 20.4% and -35.4%.
As to `Cn1cnc(CCN)c1`, in experiment [1], the activation was -2.51%. Further, in experiment [2], the Potency entry is “inactive”.
Take `CC(C)NCC(O)c1ccccc1Cl` (configuration not stated): the activation in experiment [1] is 21.8%.
One may read the viability as a read-out of living cells in per cent, often relative to untreated cells. Regarding `Cn1cc(C2=C(c3cn(C4CCN(Cc5ccccn5)CC4)c4ccccc34)C(=O)NC2=O)c2ccccc21`, the Potency in experiment [1] is 21.7 µM (active); in experiment [6], 4.68 µM (active). For the same molecule, the activation in experiment [1] was 38.7%. In experiment [4], the viability is 103%. Further, the Potency entry in experiment [5] and in experiment [7] was “inactive” throughout.
With `Clc1ccc(N2CC3CCC(C2)N3)nn1`, the activation in experiment [1] was -9.56%. In experiment [2], the Potency result is “inactive”.
Take `C#CC1(O)CCC2C3CCC4=CC(=O)CCC4(C)C3CCC21C` (configuration not stated): the activation in experiment [1] was 2.51%.
On the same count and under the same terms, as for `CNC(C)Cc1ccc2c(c1)OCO2` (configuration not stated), the figure is 17.5%.
